# Measurements taken from PubChem BioAssay.
# Calls of active or inactive are those of the source. Unless noted, the rule behind the calls is not given here.
# Columns and labels:
# [1] = liver-stage malaria parasite load reduction – cell-based, known kinase inhibitor set, luminescence, hepatoma host viability (AID 624392); conditions: Plasmodium liver stage in hepatoma cells, luciferase luminescence, concentration not given here; liver cell % of control: measured here: host liver cell viability; parasite % of control: stronger effect = lower value;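 note: infected cells incubated roughly two days before readout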
# [2] = altered dexamethasone sensitivity, NF-kB reporter, cell-based, luciferase, IL-1B stimulus (AID 624486); conditions: IL-1B + dexamethasone, luminescence; percent of negative control (+Dex): actives lie on both sides, concentration not given here; z-score: measured here: IL-1B alone, no Dex;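 for percent of negative control (+Dex): 100% = mean signal of vehicle control wells on the plate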
# [3] = C. elegans survival during P. aeruginosa infection – whole organism (AID 651566);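 note: tested at 14 µM; sign flipped so higher z means a lower ratio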; conditions: C. elegans killed by P. aeruginosa, survival ratio
# [4] = pro-inflammatory signaling induction in mouse macrophages – cell-based, murine, luminescence (AID 652131); conditions: murine macrophage pro-inflammatory reporter, stronger effect = higher value
# [5] = biological target: Cellular tumor antigen p53 (Homo sapiens) (UniProt P04637); test: GFP-p53 level modulators in HPV16+ cells – imaging, known kinase inhibitor set, EGFP/DsRed ratio (AID 1053116); conditions: GFP-p53 stability, stronger effect = higher value; EGFP object count: measured here: GFP-p53 positive objects count;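 note: cells exposed to compounds for 24 h at 37 °C before reading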
# Chain of Cellular tumor antigen p53 (Homo sapiens) (P04637 whole entry, looked up): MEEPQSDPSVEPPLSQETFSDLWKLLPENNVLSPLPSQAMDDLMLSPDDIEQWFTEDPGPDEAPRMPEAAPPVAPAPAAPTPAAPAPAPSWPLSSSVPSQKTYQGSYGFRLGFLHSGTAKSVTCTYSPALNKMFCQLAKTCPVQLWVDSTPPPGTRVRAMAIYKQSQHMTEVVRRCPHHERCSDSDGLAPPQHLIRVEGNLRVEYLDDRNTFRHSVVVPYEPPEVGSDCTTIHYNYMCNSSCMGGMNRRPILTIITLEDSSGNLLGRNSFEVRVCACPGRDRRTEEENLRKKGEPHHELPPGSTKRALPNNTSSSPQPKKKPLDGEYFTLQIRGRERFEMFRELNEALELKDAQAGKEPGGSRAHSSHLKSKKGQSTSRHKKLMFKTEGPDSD
# [6] = inducers of IRF3 signaling, differentiated THP-1 – cell-based, PMA-stimulated THP-1, luminescence (AID 1053176); conditions: PMA-differentiated THP-1, IRF3 reporter luminescence; stronger effect = higher value
# [7] = MELAS cybrid and Rieske KO viability enhancers – cell-based, MELAS cybrids, Rieske KO mouse fibroblasts, CellTiter-Glo, primary screen (AID 1508586;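 active = mean z-score across replicates of 1.96 or higher in either the MELAS or the Rieske mutant cell line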;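 note: z relative to plate mean and SD of compound and empty wells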); conditions: low glucose
# [8] = MELAS cybrid survival, CellTiter-Glo 48 h, stronger effect = higher value
# [9] = Rieske KO mouse fibroblast survival, CellTiter-Glo 72 h
SMILES,liver cell % of control [1],parasite % of control [1],percent of negative control (+Dex) [2],z-score [2],z-score [3],z-score [4],EGFP object count [5],EGFP/DsRed ratio [5],fraction signal [6],"z-score [7, 8]","z-score [7, 9]"
CS(=O)(=O)Nc1ccc(N=Cc2c(O)[nH]c3ccccc23)cc1,95.2%,107% (inactive),108% (inactive),1.36,0.265 (inactive),2.34 (inactive),4,0.123 (inactive),-0.0045 (inactive),1.4 (inactive),-0.36
COc1cc2ncn(-c3cc(OCc4ccccc4C(F)(F)F)c(C(=O)N(C)C)s3)c2cc1OC,104%,116% (inactive),89.5% (inactive),-0.475,0.535 (inactive),0 (inactive),8.5,0.396 (inactive),-0.002 (inactive),0.0168 (inactive),-0.0859
CCn1c(-c2nonc2N)nc2c(C#CC(C)(C)O)ncc(OCC3CCNCC3)c21,88.1%,91.5% (inactive),86% (inactive),-0.76,-1.35 (inactive),3.98 (inactive),13,0.169 (inactive),0.002 (inactive),0.123 (inactive),-0.292
NS(=O)(=O)c1ccc(-c2cc3ccncc3cc2OCc2ccccc2)cc1,218%,144% (inactive),81% (inactive),-1.8,-0.345 (inactive),6.56 (active),4.5,0.0743 (inactive),-0.005 (inactive),-0.151 (inactive),-0.251
COc1ccc(C2=C(N3CCc4ccccc43)C(=O)NC2=O)cc1,80.9%,77.5% (inactive),84% (inactive),-0.36,0.12 (inactive),-0.139 (inactive),7.5,0.229 (inactive),-0.0035 (inactive),-0.15 (inactive),-0.362
c1ccc(-c2nc3n(c2-c2ccc4c(c2)OCO4)CCC3)nc1,103%,16.7% (inactive),102% (inactive),0.295,1.04 (inactive),4.3 (inactive),6,0.172 (inactive),-0.003 (inactive),-1.04 (inactive),0.741
Fc1ccc(-c2ncn(C3CCNCC3)c2-c2ccnc(Oc3ccc4c(c3)OCO4)n2)cc1,71.9%,187% (inactive),107% (inactive),0.635,0.22 (inactive),0.062 (inactive),6.5,0.159 (inactive),-0.0065 (inactive),-0.249 (inactive),-0.36
N#Cc1c(NC(=O)CN2CCOCC2)sc2c1CCCC2,105%,134% (inactive),98% (inactive),-0.1,0.4 (inactive),0.254 (inactive),3.5,0.0894 (inactive),0.0015 (inactive),-0.581 (inactive),-0.17
NS(=O)(=O)c1ccc(N=Nc2c(=O)[nH]c3ccc4[nH]cccc4c23)cc1,108%,91% (inactive),144% (active),1.98,1.48 (inactive),-1.63 (inactive),1.5,0.0128 (inactive),-0.0065 (inactive),2.43 (active),0.199
CCc1cccc(CC)c1/C=C/c1cncc(C(=O)NC)c1,170%,99.3% (inactive),81% (inactive),-0.295,-0.265 (inactive),0.127 (inactive),4.5,0.156 (inactive),-0.0125 (inactive),1.32 (inactive),-0.269
CS(=O)(=O)CCNCc1ccc(-c2ccc3ncnc(Nc4ccc(OCc5ccccc5)cc4)c3c2)o1,63.9%,59.1% (inactive),74.5% (inactive),-1.54,0.41 (inactive),-0.003 (inactive),6.5,0.116 (inactive),0.006 (inactive),0.5 (inactive),-0.312
COc1ccc(CNC(=O)c2ccc(-c3cc(-c4nnc(C)o4)ccc3C)cc2)cc1,172%,67.1% (inactive),102% (inactive),0.42,1.23 (inactive),-0.363 (inactive),3,0.129 (inactive),-0.008 (inactive),-0.23 (inactive),-0.248
NS(=O)(=O)c1ccc(Nc2ncc(-c3ccccc3)o2)cc1,108%,123% (inactive),117% (inactive),0.745,-0.98 (inactive),0.209 (inactive),3.5,0.0759 (inactive),-0.0035 (inactive),1.06 (inactive),-0.0466
Oc1cccc(-c2nc(-c3ccccc3)[nH]c2-c2ccncc2)c1,111%,13.2% (active),124% (inactive),1.75,0.81 (inactive),1.63 (inactive),2.5,0.0183 (inactive),0.0025 (inactive),-0.947 (inactive),-0.653
COc1cc2ncn(-c3cc(O[C@H](C)c4ccccc4Cl)c(C(N)=O)s3)c2cc1OC,137%,13.5% (active),53.5% (inactive),-3.26,-0.155 (inactive),-1.16 (inactive),5.5,0.108 (inactive),-0.004 (inactive),-1.03,5.68
CC1=C(C(=O)Nc2cc(Cl)c3[nH]ncc3c2)C(c2ccc(C(F)(F)F)cc2)CC(=O)N1 (stereo not drawn),106%,193% (inactive),73% (inactive),-1.52,-0.22 (inactive),-0.455 (inactive),2,0.126 (inactive),-0.01 (inactive),-0.0142 (inactive),-0.416
Cc1ccc(C(=O)NC(C)C)cc1-c1ccc(C(=O)NCC2CC2)cc1,90%,124% (inactive),94.5% (inactive),1.18,0.505 (inactive),0.198 (inactive),3,0.0297 (inactive),-0.008 (inactive),0.0329 (inactive),0.189
CN(C)CCNC(=O)Nc1ccc(N(C)c2ccnc(Nc3ccc(CS(C)(=O)=O)cc3)n2)cc1,111%,94.7% (inactive),101% (inactive),-0.235,-0.12 (inactive),3.19 (inactive),1,0.0718 (inactive),0.0045 (inactive),-0.741 (inactive),-0.109
Fc1cccc(COc2ccc(Nc3ncnc4sc(-c5cccs5)cc34)cc2Cl)c1,71.8%,60.1% (inactive),92% (inactive),0.005,0.99 (inactive),-0.373 (inactive),5,0.0533 (inactive),-0.0045 (inactive),-0.00271 (inactive),-0.496
COc1ccccc1-c1cc(/C=C2\C(=O)Nc3ncc(Br)cc32)cc(Br)c1O,102%,116% (inactive),96% (inactive),-0.115,0.69 (inactive),-0.578 (inactive),1,0.142 (inactive),0.0015 (inactive),-0.581 (inactive),-0.341
CC(=Nc1ccc(S(N)(=O)=O)cc1)c1c(O)[nH]c2ccccc12,121%,234% (inactive),176% (active),5.95,-0.905 (inactive),6.44 (active),0.5,0.00933 (inactive),0.0025 (inactive),-0.469 (inactive),-0.351
CCn1cc(-c2ccnc3[nH]ccc23)c(-c2cccc(NC(=O)Nc3ccc(OCc4ccccc4)cc3)c2)n1,76%,95.6% (inactive),93.5% (inactive),0.135,-1.14 (inactive),-1.24 (inactive),6.5,0.11 (inactive),-0.0115 (inactive),0.828 (inactive),0.137
CCn1c(-c2nonc2N)nc2cncc(C(=O)N3CC[C@H](N)C3)c21,108%,146% (inactive),76.5% (inactive),-2.08,-0.435 (inactive),1.55 (inactive),4,0.0807 (inactive),-0.0035 (inactive),-0.752 (inactive),-0.175
Cc1cc(O)cc(C)c1/C=C/c1cncc(-c2nn[nH]n2)c1,110%,109% (inactive),106% (inactive),-0.05,0.305 (inactive),3.53 (inactive),4.5,0.0667 (inactive),-0.004 (inactive),-0.295 (inactive),-0.403
NCc1ccc(-c2nc(-c3ccc(Cl)c(O)c3)c(-c3ccncc3)[nH]2)cc1,94.8%,77.4% (inactive),91.5% (inactive),-0.18,1.2 (inactive),-0.414 (inactive),2,0.0758 (inactive),0.0015 (inactive),0.156 (inactive),-0.269
CCn1c(-c2nonc2N)nc2c(C#CC(C)(C)O)nc(OC[C@H](N)c3ccccc3)cc21,91.7%,78.3% (inactive),106% (inactive),1.86,0.015 (inactive),-1.25 (inactive),7.5,0.207 (inactive),-0.0025 (inactive),-0.101 (inactive),0.135
Cc1ccc2[nH]c(O)c(N=Nc3ccc(S(N)(=O)=O)cc3)c2c1,164%,128% (inactive),102% (inactive),0.885,-0.295 (inactive),-0.079 (inactive),5,0.439 (inactive),-0.0055 (inactive),-0.101 (inactive),-0.00523
NS(=O)(=O)c1ccc(N=Nc2c(O)[nH]c3ccc(C(=O)NCCc4cnc[nH]4)cc23)cc1,82.2%,110% (inactive),85.5% (inactive),-0.045,-1.15 (inactive),-0.108 (inactive),7.5,0.141 (inactive),-0.0145 (inactive),0.0573 (inactive),-0.291
